This is a sample that favours compounds with a hit; in the whole collection about 3.1% have one here.
Mtb BioA inh: inhibitors of Mycobacterium tuberculosis BioA enzyme; inhibition, % at 9.99 µM; purified M. tuberculosis BioA enzyme, plate reader; AID 602481; 360,000 tested, 0.096% active; in the data active = inhibition above about 40%
FadD28 FP inh: inhibitors of Mycobacterium tuberculosis FadD28 bisubstrate binding | FadD28 bisubstrate probe binding, fluorescence polarization | inhibition, % at 12.5 µM | 360,000 tested, 0.22% active; in the data active = inhibition above about 8.5%, passing the limit was not always enough
GDH-TPI counter-1: inhibits GDH-TPI coupling enzymes, artifact for Mtb FBA screen | inhibition, % at 4.8 µM | 360,000 tested, 1.2% active | GDH-TPI coupled enzyme counterscreen, NADH absorbance; in the data active = inhibition above about 30%
SARS 3CLpro inh: SARS-CoV 3CLpro protease inhibition. AID 1706. 290,000 tested, 0.14% active. recombinant SARS-CoV 3CLpro, quenched FRET peptide cleavage. inhibition, % at 6 µM; in the data active = inhibition above about 12%
FBA Mtb inh: inhibits M. tuberculosis FBA enzyme; purified M. tuberculosis FBA, fluorescence read-out; inhibition, % at 1 µM; 360,000 tested, 2.3% active; AID 588726
Target sequence (P9WQA3 whole entry, looked up): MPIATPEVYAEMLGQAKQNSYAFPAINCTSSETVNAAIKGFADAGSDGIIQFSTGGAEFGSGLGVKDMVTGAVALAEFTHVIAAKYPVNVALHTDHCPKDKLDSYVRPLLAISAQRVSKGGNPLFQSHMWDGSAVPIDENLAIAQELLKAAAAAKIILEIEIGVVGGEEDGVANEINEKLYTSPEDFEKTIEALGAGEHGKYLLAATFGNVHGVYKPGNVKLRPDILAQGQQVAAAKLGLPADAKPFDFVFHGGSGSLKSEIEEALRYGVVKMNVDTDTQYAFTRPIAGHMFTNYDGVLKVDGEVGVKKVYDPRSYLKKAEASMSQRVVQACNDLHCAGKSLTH
Mtb FBA inh conf: confirmation of M. tuberculosis fructose-bisphosphate aldolase inhibitors | purified M. tuberculosis FBA, fluorescence read-out | 5,600 tested, 78% active | inhibition, % at 1 µM | shares compounds with FBA Mtb inh
GDH-TPI counter-2: inhibits GDH-TPI coupling enzymes, flagging Mtb FBA hits. GDH-TPI coupled enzyme counterscreen, fluorescence. inhibition, % at 1 µM. AID 652141. shares compounds with FBA Mtb inh. 5,600 tested, 81% active; in the data active = inhibition above about 10%
Of the large screens only hits and unclear results are named; the others gave an inactive call (follow-up assays come after a bar, where shown). Cut-off read from the data, not from the text of the source, unless noted: active = inhibition above about 27%; inactive = the rest.

C[C@H](CO)N1C[C@H](C)[C@@H](CN(C)C(=O)CCCN(C)C)OCCCC[C@H](C)Oc2ccc(NC(=O)c3ccncc3)cc2C1=O	none (no result: FadD28 FP inh, GDH-TPI counter-1, SARS 3CLpro inh, FBA Mtb inh)
CC(=O)Nc1ccc(S(=O)(=O)Nc2cccc(-c3cn4cccnc4n3)c2)cc1	FBA Mtb inh 64.3 (no result: Mtb BioA inh) | Mtb FBA inh conf inactive | GDH-TPI counter-2 inactive
COc1ccc(-c2c(C)nc3c(-c4ccccn4)cnn3c2N)cc1	FBA Mtb inh 27 | Mtb FBA inh conf 68 | GDH-TPI counter-2 67
CCOc1ccc2nc(NCCNC(=O)C(C)C)c(C)cc2c1	FBA Mtb inh 35.3 | Mtb FBA inh conf 85.8 | GDH-TPI counter-2 65.9
C[C@@H]1CN([C@@H](C)CO)C(=O)Cc2cc(NC(=O)C3CC3)ccc2O[C@H]1CN(C)Cc1ccc(Oc2ccccc2)cc1	none (no result: FadD28 FP inh, GDH-TPI counter-1, SARS 3CLpro inh, FBA Mtb inh)
Cc1ccccc1S(=O)(=O)N1[C@@H](C#N)[C@H](c2ccc(-c3ccccc3)cc2)[C@@H]1CO	none (no result: FadD28 FP inh, GDH-TPI counter-1, SARS 3CLpro inh, FBA Mtb inh)
CO[C@@H](CN(C)S(=O)(=O)c1ccc(C)cc1)[C@H](C)CN(Cc1ccccc1Cl)[C@@H](C)CO	none (no result: FadD28 FP inh, GDH-TPI counter-1, SARS 3CLpro inh, FBA Mtb inh)
CCC(=O)N(C)C[C@H]1Oc2cc(Br)ccc2S(=O)(=O)N([C@@H](C)CO)C[C@@H]1C	none (no result: FadD28 FP inh, GDH-TPI counter-1, SARS 3CLpro inh, FBA Mtb inh)
COc1ccc(CC(=O)N2CCN(c3ccc(C4=NNC(=O)CC4C)cc3)CC2)cc1 (configuration not stated)	FBA Mtb inh 31.9 | Mtb FBA inh conf 162.0 | GDH-TPI counter-2 131.8
COc1ccc2nc3oc(C(=O)N4CC(C)CC(C)C4)cc3cc2c1 (configuration not stated)	FBA Mtb inh 55.6 | Mtb FBA inh conf inactive | GDH-TPI counter-2 inactive
Nc1c(C(=O)NCc2ccco2)c2nc3ccccc3nc2n1Cc1ccc(F)cc1	FBA Mtb inh 58 | Mtb FBA inh conf 38 | GDH-TPI counter-2 37
c1ccc(OCCNc2nc(NCC3CC3)nc3ccsc23)cc1	none (no result: SARS 3CLpro inh)
Cc1c(Cc2ccccc2)c(NCCCO)n2c(nc3ccccc32)c1C#N	none
Cc1cc(C(=O)N/N=C/c2ccccc2)c(C)o1	none
N#CC1(C#N)COC23CCCCC2C1(C#N)C(=N)O3 (configuration not stated)	none
c1ccc(-c2nc(NCC3CC3)nc3ccsc23)cc1	FBA Mtb inh 42.4 (no result: SARS 3CLpro inh) | Mtb FBA inh conf 137.6 | GDH-TPI counter-2 96.6
C/C=C/c1ccc([C@@H]2[C@@H](CO)N(C(C)=O)[C@@H]2CN(C)S(C)(=O)=O)cc1	none (no result: FadD28 FP inh, GDH-TPI counter-1, SARS 3CLpro inh, FBA Mtb inh)
C=CCc1ccc(O)c(-c2cc(CC=C)ccc2O)c1	FBA Mtb inh 34 | Mtb FBA inh conf 86 | GDH-TPI counter-2 63
COc1cc(C(=O)NCCN2C(=O)S/C(=C\c3cccs3)C2=O)cc(OC)c1OC	none
COc1cc(N2N=C(c3ccccc3)CC2c2ccccc2)c(C=O)cc1C=O (configuration not stated)	none
COc1cccc(NC(=O)N2C[C@@H](O)COC[C@H]3O[C@@H](CC(=O)NCc4ccccc4F)CC[C@@H]32)c1	none (no result: FadD28 FP inh, GDH-TPI counter-1, SARS 3CLpro inh, FBA Mtb inh)
CCN1C(=O)c2cccc3c(S(=O)(=O)N4CCCC4C(=O)O)ccc1c23 (configuration not stated)	none
CCCC#Cc1cnc2c(c1)C(=O)N([C@@H](C)CO)C[C@@H](C)[C@@H](CN(C)C(=O)C1CCCCC1)O2	none (no result: FadD28 FP inh, GDH-TPI counter-1, SARS 3CLpro inh, FBA Mtb inh)
N#Cc1nc(-c2ccco2)oc1NCCCN1CCOCC1	FBA Mtb inh 56 (no result: Mtb BioA inh) | Mtb FBA inh conf active | GDH-TPI counter-2 active
N#Cc1nc(-c2ccccc2)oc1NCCCn1ccnc1	FBA Mtb inh 100 | Mtb FBA inh conf 139 | GDH-TPI counter-2 89
O=C(N/N=C/c1cc(Cl)ccc1O)c1ccc(Br)cc1	FBA Mtb inh 26.9 (no result: Mtb BioA inh) | Mtb FBA inh conf 77.9 | GDH-TPI counter-2 56.6
COC(=O)c1ccccc1NC(=O)Cn1c(CCC(=O)O)ccc1-c1cccs1	none
COc1ccc2nc(CC(C)(C)CC(=O)O)c[n+]([O-])c2c1	FBA Mtb inh 64 | Mtb FBA inh conf active | GDH-TPI counter-2 active
Cc1c(Cc2ccccc2)c(=O)oc2cc(OC(C)C(=O)NCC3CCC(C(=O)O)CC3)c(Cl)cc12 (configuration not stated)	FBA Mtb inh 34 | Mtb FBA inh conf active | GDH-TPI counter-2 190
C=CCn1c(SCC(=O)NC2CCCCC2)nnc1-c1sc(N)nc1C	FBA Mtb inh 30.3 | Mtb FBA inh conf 114.0 | GDH-TPI counter-2 96.2
O=C(COc1ccc2c(c1)oc(=O)c1ccccc12)NC(Cc1ccc(Cl)cc1)C(=O)O (configuration not stated)	FBA Mtb inh 74.2 | Mtb FBA inh conf 186.4 | GDH-TPI counter-2 132.3
Cc1n[nH]c(C)c1N1C(=O)c2cccc3c(Br)ccc(c23)C1=O	none
CC1=CC(c2ccccc2)n2nc(N)nc2N1 (configuration not stated)	FBA Mtb inh 53 (no result: SARS 3CLpro inh) | Mtb FBA inh conf 40 | GDH-TPI counter-2 37
OC[C@@H]1[C@@H](c2ccc(F)cc2)C(c2ccccc2)=NN1c1ccccc1	FBA Mtb inh 29 (no result: SARS 3CLpro inh) | Mtb FBA inh conf 48 | GDH-TPI counter-2 45
CC(C)n1cnc2c(Nc3cccc(F)c3)nc(NCCO)nc21	FBA Mtb inh 32 (no result: SARS 3CLpro inh) | Mtb FBA inh conf 109 | GDH-TPI counter-2 91
CCCn1c(CCC(=O)O)ccc1-c1cccs1	FBA Mtb inh 35 | Mtb FBA inh conf 98 | GDH-TPI counter-2 84
COc1ccccc1CC(=O)Nc1ccc(-c2nnc(-c3ccco3)o2)cc1	FBA Mtb inh 83 | Mtb FBA inh conf 51 | GDH-TPI counter-2 42
CCOc1ccc(-c2nc3n(c(=O)c2C#N)CCS3)cc1	FBA Mtb inh 32 (no result: Mtb BioA inh) | Mtb FBA inh conf 71 | GDH-TPI counter-2 62
O=C(COC(=O)c1cccc2ccccc12)NCC1CCCO1 (configuration not stated)	FBA Mtb inh 36 (no result: Mtb BioA inh) | Mtb FBA inh conf 137 | GDH-TPI counter-2 120
CCCc1cn(CC[C@H]2CC[C@@H](NC(=O)C3CCCC3)[C@@H](CO)O2)nn1	none (no result: FadD28 FP inh, GDH-TPI counter-1, SARS 3CLpro inh, FBA Mtb inh)
Cc1nc2nc(CCNS(=O)(=O)c3ccc(Cl)cc3)cn2nc1C	FBA Mtb inh 72 | Mtb FBA inh conf 62 | GDH-TPI counter-2 63
CC(C)c1ccc(C2NC(=O)NC3=C2CCc2ccccc23)cc1 (configuration not stated)	FBA Mtb inh 32 | Mtb FBA inh conf 63 | GDH-TPI counter-2 35
COc1ccc2cc(S(=O)(=O)N3CCCC(C)C3)ccc2c1 (configuration not stated)	none
COC(=O)c1cc(C)nc(N)c1C#N	FBA Mtb inh 108 | Mtb FBA inh conf 128 | GDH-TPI counter-2 82
COc1ccc(-c2nc3c4ccccc4ccn3c2CN2CCOCC2)cc1OC	FBA Mtb inh 37 | Mtb FBA inh conf 74 | GDH-TPI counter-2 51
CCCOc1cccc(C(=O)Nc2cccc(NC(=O)c3ccco3)c2)c1	none

Screening data: PubChem BioAssay, several laboratories
